In all, about 3,200 compounds went through this assay and about 2,600 (81%) were called active. So high a share suggests a set chosen from earlier hits. Only a sample is shown. Values without a mark were called inactive.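 The calls were made as follows: active = activation above the all-compound mean plus 3 SD, ignoring values outside control-based bounds (cut at about 4.8% in these data); inactive = the rest.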

The nature of this assay: apparent activators from fluorescence artefacts, no enzyme – biochemical, fluorescence intensity, high throughput, artefact control for kallikrein-7 zymogen activator project (AID 686952).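 Also: value is the 4 h activation minus the activation read at time zero.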 To be noted: EDANS-DABCYL substrate fluorescence interference, 4 h, at 7 µM, active compounds read high, solvent 0%, active enzyme control 100%.
For `Cc1ccc(-c2nn(-c3ccccc3)cc2/C=C/C(=O)Nc2cccc(S(N)(=O)=O)c2)cc1`, the activation is 251% (active).
The same measure for `O=c1c(-c2ccccc2)coc2c(CN3CCOCC3)c(O)ccc12`: 15.3% (active); for `COCCN(CCOC)c1nc(N)c2c(N)nc3c(c2c1C#N)CC(=O)N3Cc1ccc(Cl)cc1`: -34.7%.
The same measure for `Cc1c(C)c2c(OCC(=O)N[C@@H](C(=O)O)c3ccccc3)cc3c(c2oc1=O)CCC(C)(C)O3`: 49.4% (active).
For the compound `CCCCN(CCCC)CC(O)Cn1c2ccccc2c(=O)c2ccccc21` (stereo not given), the activation was 16.2% (active).
As for `N#CC1=C(N)Oc2c(sc3ccccc23)C1c1ccco1` (stereo not given), the activation is -21.2%.
The same measure for `CCOc1ccccc1C1C(C(=O)OC)=CN(C)C=C1C(=O)OC`: -18%; for `CC(=O)Nc1nc2ncccn2c1-c1ccc(C(F)(F)F)cc1`: 41.3% (active); for `COC(=O)c1ccc(C2C3=C(Nc4nnnn42)c2ccccc2OC3)cc1` (stereo not given): 4.8% (active).
For `Cc1c(C)c2c(OCC(=O)NCCCO)cc3c(c2oc1=O)CCC(C)(C)O3`, the activation is 55.7% (active).
The same measure for `CN1CCCc2cc(C#N)c(=O)[nH]c21`: 38.1% (active); for `COc1cccc(OCc2cc(/C=N/NC(=O)c3nc(Cl)c(Cl)c(N)c3Cl)ccc2OC)c1`: 59.5% (active); for `Cc1cc(S(=O)(=O)c2cc3ccc(O)c(C)c3oc2=O)ccc1F`: 63.2% (active).
Take `O=C(OC1CCOC1=O)c1ccc(-c2nc3ccccc3s2)s1` (stereo not given): the activation was 13.6% (active).
As to `Cc1cc(=O)oc2c3c(cc(OCC(=O)NCCC(=O)N[C@@H](C)C(=O)O)c12)OC(C)(C)CC3`, the activation was 65.1% (active).
As to `CC(=O)N1CCN(C(=O)c2cc(-c3ccc(C)o3)nc3ccccc23)CC1`, the activation is 66.4% (active).
The same measure for `COCC(C)OC(=O)c1c(N)n(CCCN2CCOCC2)c2nc3ccccc3nc12` (stereo not given): 19% (active); for `CN1c2ccccc2-c2nc3ccccc3n2C1c1ccco1` (stereo not given): 11.9% (active).
The same measure for `COc1ccc(C2=CC(c3cccc(OC)c3)n3nnnc3N2)cc1` (stereo not given): -27.9%; for `CC(C)Cc1nc(Nc2ccc(S(=O)(=O)N3CCCC3)cc2)c2nnn(Cc3ccccc3)c2n1`: 38.6% (active).
As to `CCCCCn1c(=O)c(C(=O)OCC)c(Cl)c2ccccc21`, the activation is -2.49%.
The same measure for `Cn1cccc1/C=N/NC(=O)CNc1cccc2ccccc12`: 1.38%; for `COC(=O)C1=NN(c2ccccc2)C2C(=O)N(c3ccccc3OC)C(=O)C12` (stereo not given): 14.9% (active); for `CCOC(=O)c1[nH]c2ccc(OC)cc2c1NC(=O)CCN1CCN(Cc2ccccc2)CC1`: -3.59%.
The same measure for `CC1CCCN(C(=O)c2cc(-c3ccco3)nc3ccccc23)C1` (stereo not given): 35.5% (active); for `CN(C(=O)c1cc2c(=O)n3ccccc3nc2s1)C1CCCCC1`: 23% (active).
The same measure for `COc1ccc2nc(-c3ccccn3)ccc2c1`: 4.08% (active); for `CNc1cncc(-c2cccc(C(=O)N3CCOCC3)c2)n1`: 37.5% (active).
Turning to `CC(OC(=O)c1ccccc1NCCO)C(=O)Nc1ccnn1C(C)C` (stereo not given), the activation was 29.3% (active).
Regarding `C/C(=C\c1ccccc1)C1NC(=O)c2c(sc3c2CCCC3)N1` (stereo not given), the activation was 14.5% (active).
Consider `NC(N)=Nc1nc(-c2ccccc2)c2cc(Cl)ccc2n1`, for which the activation was -2.58%.
In the case of `CCOC(=O)C1=C(O)/C(=C/c2ccc(OCC(=O)Nc3ccc(C)cc3)cc2)N=C1C`, the activation is 3.03%.
The same measure for `CCc1nc(Nc2ccc(NC(C)=O)cc2)c2oc3ccccc3c2n1`: 218% (active); for `O=C1NC(c2cccc(Cl)c2)Nc2ccccc21` (stereo not given): 18.9% (active); for `Cc1nc2ccc(N)nc2nc1C`: 59.7% (active).
As for `CCCn1c(=NC(C)=O)c(C(=O)OCC)cc2c(=O)n3ccccc3nc21`, the activation was 32.4% (active).
The same measure for `CC(=O)Oc1ccc2c(C)c(CC(C)O)c(=O)oc2c1` (stereo not given): 80% (active); for `CN(CCc1ccccn1)S(=O)(=O)c1ccc2c3c(cccc13)C(=O)N2`: 71.8% (active); for `COc1cc(C(=O)N2C(=O)c3cccc(N)c3C2=O)cc(OC)c1OC`: 122% (active).
For `Nc1ccc2nn(-c3ccc(Cl)cc3)nc2c1`, the activation was 62.1% (active).
The same measure for `CCN1CCN(C(=O)c2cc3cc4ccc(OC)cc4nc3s2)CC1`: -12.4%; for `CC(C)(C)Nc1c(-c2cccs2)nc2ccccn12`: -64.5%.
Take `Cc1cc(N2CCOCC2)nc2ccc(NC(=S)N3CCN(Cc4ccccc4)CC3)cc12`: the activation is 12.7% (active).
Consider `CC1(C)CC(=O)c2cc(OCC(=O)NCC3CCCO3)ccc2O1` (stereo not given), for which the activation is 57.9% (active).
For the compound `CCN1CCc2c(C#N)c(NCc3ccccc3)nc(NCCO)c2C1`, the activation was 28.7% (active).
Consider `Cc1cccn2c(=O)c3cc(C(=O)NCCN4CCOCC4)c(=N)n(Cc4cccnc4)c3nc12`, for which the activation is 18.1% (active).
The same measure for `COc1cccc(NC(=O)CN(C)C(=O)/C=C/c2cc(OC)ccc2OC)c1`: -114%; for `CC(C)(C)C(=O)Nc1ccc(-c2cn3cccnc3n2)cc1`: 80.3% (active); for `Cc1cc(C)c(C#N)c(SCC(=O)NN2CC(=O)N(c3ccccc3F)CC2=O)n1`: 58.1% (active).
As for `Clc1ccc(-c2cccc3nccn23)cc1`, the activation was 11.3% (active).
The same measure for `CCN1CCCC1CNC(=O)c1cc2cc(OC)c(OC)cc2[nH]1` (stereo not given): 22.6% (active).
For `COc1cc(/C=N\NC(=O)c2nonc2N)c(OC)cc1Br`, the activation was 74% (active).
Turning to `Cc1coc2c1c(C)cc1oc(=O)c(CC(=O)NCC(=O)N[C@H](C(=O)O)C(C)C)c(C)c12`, the activation was 34.8% (active).
In the case of `CCS(=O)(=O)Nc1cc(C(=O)OC)ccc1C(=O)OC`, the activation was 8.19% (active).
The same measure for `Cc1cc2c(nc1C)CCCN2C`: 2.55%; for `O=C(Oc1c(-c2ccco2)oc2ccccc2c1=O)c1cccnc1`: 18.8% (active).
The same measure for `Cc1oc2nc(SCC(=O)Nc3ccc(S(N)(=O)=O)cc3)nc(NC(=O)c3ccccc3)c2c1C`: 3.36%; for `O=C(O)c1cccnc1Sc1ncnc2sc3c(c12)CCC3`: 15.9% (active).
On to `COCc1cc(=O)[nH]c2cc(NC(=O)C(F)(F)F)c(C)cc12`, for which the activation is 232% (active).
On to `CN(C(=O)COc1ccccc1)c1nnc(-c2ccncc2)s1`, for which the activation is 107% (active).
The same measure for `CCCCc1cc(=O)oc2cc(C)cc(OCc3nn[nH]n3)c12`: 29.5% (active).
With `c1ccc(-c2cn3cccnc3n2)cc1`, the activation is 72.3% (active).
On to `N#Cc1nc(-c2cccc3ccccc23)oc1N`, for which the activation was 76.5% (active).
The same measure for `CCn1c(=N)c(C(=O)NCCCOC)cc2c(=O)n3cccc(C)c3nc21`: 74.4% (active); for `O=C(/C=C/c1ccc2c(c1)OCCO2)c1ccc(O)cc1`: 3.03%.

The record behind these values is PubChem BioAssay AID686952 (The Scripps Research Institute Molecular Screening Center, 2013).
